The values that follow come from the supplement of paper PMC11732987, “Enantioselective OTUD7B fragment discovery through chemoproteomics screening and high-throughput optimisation” (Communications Chemistry, 2025).

Unmarked numbers belong to inactive results.

Experiment in all cases: log2 ratio of Biotin-Ahx-Ub-VS probe labelling (fragment/DMSO); higher = less target engagement (more negative = stronger competition), active = hit call of the paper (q ≤ 0.05, log2 ratio ≤ -1)
What all share (conditions): compound concentration: 200 uM; treatment time: 3 h

The target in one assay is T1, OTUD6B (UniProt Q8N6M0).
T1 sequence (whole entry): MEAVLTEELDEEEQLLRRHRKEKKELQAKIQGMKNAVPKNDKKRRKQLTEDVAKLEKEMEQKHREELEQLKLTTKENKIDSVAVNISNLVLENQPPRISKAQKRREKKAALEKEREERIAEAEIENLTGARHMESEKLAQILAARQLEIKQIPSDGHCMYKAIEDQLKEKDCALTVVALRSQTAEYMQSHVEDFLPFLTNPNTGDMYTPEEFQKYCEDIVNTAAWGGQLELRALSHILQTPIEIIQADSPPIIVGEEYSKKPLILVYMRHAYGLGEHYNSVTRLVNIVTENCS
Put shortly:
(§1)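 HEK293T lysate, 495 µg per sample in Tris/CHAPS/IGEPAL buffer with protease inhibitors, was treated in triplicate with fragment at 200 µM or vehicle for 3 h and then with Biotin-Ahx-Ub-VS at 0.5 µM final for 1 h. Labelled DUBs were NeutrAvidin-enriched, digested with LysC and trypsin, and run by diaPASEF LC-MS/MS. Spectronaut label-free quantities were global-median-normalised, and values are average log2 fragment/vehicle ratios by unpaired t-test on proteins with ≥2 unique peptides.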

The target of a further assay is T2, OTUD7B (UniProt Q6GQQ9).
T2 sequence (whole entry): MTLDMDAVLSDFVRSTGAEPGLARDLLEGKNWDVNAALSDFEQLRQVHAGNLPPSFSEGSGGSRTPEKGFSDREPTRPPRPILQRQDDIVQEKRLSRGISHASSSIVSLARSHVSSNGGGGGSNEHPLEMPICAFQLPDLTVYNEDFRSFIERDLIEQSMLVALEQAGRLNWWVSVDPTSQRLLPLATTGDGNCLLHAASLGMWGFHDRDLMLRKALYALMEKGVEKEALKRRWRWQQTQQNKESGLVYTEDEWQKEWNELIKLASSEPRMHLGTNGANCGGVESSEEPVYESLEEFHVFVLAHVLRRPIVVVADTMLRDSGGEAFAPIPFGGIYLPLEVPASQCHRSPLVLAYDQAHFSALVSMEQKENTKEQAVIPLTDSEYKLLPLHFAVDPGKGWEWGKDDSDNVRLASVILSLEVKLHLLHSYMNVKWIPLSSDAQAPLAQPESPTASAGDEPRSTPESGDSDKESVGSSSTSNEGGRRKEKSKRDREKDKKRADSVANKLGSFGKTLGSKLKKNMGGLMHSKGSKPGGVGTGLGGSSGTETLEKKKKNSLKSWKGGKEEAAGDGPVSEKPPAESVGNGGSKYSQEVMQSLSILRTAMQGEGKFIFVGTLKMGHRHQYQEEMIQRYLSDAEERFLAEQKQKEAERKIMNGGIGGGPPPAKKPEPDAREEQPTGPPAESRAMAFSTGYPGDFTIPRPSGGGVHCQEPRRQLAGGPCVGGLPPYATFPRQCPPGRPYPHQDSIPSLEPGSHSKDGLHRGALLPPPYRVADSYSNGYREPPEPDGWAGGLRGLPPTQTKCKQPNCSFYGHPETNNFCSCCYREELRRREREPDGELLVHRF
In a few lines:
as §1

A further assay addresses PRPF8 (UniProt Q6P2Q9). Put shortly: as §1
The target of a further assay is T3, PSMD7 (UniProt P51665).
T3 sequence (whole entry): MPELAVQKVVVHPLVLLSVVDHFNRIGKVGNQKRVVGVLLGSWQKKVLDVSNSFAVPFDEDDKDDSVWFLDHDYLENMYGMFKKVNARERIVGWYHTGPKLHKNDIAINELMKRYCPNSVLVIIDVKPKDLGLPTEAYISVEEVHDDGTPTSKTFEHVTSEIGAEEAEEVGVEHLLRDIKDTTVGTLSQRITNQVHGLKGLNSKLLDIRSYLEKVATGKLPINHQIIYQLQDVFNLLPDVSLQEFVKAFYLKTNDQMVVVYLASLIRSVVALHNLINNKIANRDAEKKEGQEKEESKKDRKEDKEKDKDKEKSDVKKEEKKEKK
In a few lines:
as §1

The next assay has as its target UCHL1 (UniProt P09936). Put shortly:
as §1

In a further assay the target is T4, UCHL3 (UniProt P15374).
T4 sequence (whole entry): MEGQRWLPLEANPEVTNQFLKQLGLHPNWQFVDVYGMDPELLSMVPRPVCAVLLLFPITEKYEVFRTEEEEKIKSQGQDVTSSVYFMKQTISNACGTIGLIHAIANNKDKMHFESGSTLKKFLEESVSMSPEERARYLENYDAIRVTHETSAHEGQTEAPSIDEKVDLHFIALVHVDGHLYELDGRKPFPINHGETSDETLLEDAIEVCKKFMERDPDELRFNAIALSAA
Put shortly:
as §1

The next assay has as its target T5, UCHL5 (UniProt Q9Y5K5).
T5 sequence (whole entry): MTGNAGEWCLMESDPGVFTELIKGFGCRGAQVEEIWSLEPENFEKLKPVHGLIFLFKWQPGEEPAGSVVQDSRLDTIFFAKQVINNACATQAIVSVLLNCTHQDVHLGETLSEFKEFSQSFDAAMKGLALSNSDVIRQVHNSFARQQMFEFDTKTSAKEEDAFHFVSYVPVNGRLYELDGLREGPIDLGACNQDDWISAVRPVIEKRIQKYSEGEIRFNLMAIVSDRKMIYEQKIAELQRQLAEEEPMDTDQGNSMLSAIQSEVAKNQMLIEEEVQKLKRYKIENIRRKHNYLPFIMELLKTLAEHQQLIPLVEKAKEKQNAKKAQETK
Put shortly:
as §1

For the next assay, the target named is USP10 (UniProt Q14694). Put shortly: as §1
The target in another assay is T6, USP15 (UniProt Q9Y4E8).
T6 sequence (whole entry): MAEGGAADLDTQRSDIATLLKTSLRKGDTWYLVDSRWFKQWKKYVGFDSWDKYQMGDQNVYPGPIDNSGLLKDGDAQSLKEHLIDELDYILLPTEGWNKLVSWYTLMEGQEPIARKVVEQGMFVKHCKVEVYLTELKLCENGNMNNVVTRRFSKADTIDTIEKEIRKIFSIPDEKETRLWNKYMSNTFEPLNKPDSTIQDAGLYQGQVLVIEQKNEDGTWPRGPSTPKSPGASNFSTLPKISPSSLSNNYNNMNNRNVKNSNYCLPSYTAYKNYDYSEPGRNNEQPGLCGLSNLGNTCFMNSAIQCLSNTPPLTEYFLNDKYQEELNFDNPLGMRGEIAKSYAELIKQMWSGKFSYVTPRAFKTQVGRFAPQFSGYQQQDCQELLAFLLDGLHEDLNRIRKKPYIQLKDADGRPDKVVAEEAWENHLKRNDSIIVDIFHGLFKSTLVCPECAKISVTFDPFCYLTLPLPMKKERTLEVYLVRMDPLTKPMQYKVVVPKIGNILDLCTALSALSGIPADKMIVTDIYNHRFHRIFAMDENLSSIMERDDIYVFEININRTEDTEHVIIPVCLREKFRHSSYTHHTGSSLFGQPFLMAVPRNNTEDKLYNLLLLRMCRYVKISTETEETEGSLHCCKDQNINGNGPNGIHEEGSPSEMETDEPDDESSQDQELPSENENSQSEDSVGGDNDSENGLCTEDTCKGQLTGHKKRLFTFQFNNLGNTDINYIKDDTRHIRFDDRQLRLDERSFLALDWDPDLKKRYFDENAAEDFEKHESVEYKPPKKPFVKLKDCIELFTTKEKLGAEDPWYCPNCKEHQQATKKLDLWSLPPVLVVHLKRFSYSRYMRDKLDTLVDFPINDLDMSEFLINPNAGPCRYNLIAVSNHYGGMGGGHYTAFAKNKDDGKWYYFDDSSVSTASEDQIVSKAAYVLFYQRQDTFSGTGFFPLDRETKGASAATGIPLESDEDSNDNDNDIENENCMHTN
In a few lines:
as §1

The target in another assay is USP16 (UniProt Q9Y5T5). Put shortly: as §1
Chain of USP16 (Q9Y5T5 whole entry, looked up): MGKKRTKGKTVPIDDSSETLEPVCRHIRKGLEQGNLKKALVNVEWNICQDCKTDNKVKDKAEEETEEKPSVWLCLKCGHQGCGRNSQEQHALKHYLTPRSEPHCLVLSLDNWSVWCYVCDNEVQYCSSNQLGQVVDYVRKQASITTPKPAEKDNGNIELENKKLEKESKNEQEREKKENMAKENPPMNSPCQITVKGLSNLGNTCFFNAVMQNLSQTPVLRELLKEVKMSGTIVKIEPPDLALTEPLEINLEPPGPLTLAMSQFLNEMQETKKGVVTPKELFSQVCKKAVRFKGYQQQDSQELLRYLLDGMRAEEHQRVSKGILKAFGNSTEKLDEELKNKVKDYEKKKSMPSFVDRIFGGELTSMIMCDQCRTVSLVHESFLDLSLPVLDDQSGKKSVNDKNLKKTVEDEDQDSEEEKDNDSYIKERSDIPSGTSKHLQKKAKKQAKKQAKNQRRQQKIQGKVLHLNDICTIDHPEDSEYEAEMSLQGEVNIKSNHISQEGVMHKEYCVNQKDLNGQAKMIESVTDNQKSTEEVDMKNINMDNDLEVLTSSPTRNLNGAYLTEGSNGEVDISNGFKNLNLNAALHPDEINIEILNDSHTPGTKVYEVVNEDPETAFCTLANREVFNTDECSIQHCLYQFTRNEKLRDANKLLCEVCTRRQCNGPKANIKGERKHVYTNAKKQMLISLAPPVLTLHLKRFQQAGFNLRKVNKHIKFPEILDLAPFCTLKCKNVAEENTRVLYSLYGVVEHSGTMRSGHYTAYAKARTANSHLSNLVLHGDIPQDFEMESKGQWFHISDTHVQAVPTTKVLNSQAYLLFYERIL

Chain of USP10 (Q14694 whole entry): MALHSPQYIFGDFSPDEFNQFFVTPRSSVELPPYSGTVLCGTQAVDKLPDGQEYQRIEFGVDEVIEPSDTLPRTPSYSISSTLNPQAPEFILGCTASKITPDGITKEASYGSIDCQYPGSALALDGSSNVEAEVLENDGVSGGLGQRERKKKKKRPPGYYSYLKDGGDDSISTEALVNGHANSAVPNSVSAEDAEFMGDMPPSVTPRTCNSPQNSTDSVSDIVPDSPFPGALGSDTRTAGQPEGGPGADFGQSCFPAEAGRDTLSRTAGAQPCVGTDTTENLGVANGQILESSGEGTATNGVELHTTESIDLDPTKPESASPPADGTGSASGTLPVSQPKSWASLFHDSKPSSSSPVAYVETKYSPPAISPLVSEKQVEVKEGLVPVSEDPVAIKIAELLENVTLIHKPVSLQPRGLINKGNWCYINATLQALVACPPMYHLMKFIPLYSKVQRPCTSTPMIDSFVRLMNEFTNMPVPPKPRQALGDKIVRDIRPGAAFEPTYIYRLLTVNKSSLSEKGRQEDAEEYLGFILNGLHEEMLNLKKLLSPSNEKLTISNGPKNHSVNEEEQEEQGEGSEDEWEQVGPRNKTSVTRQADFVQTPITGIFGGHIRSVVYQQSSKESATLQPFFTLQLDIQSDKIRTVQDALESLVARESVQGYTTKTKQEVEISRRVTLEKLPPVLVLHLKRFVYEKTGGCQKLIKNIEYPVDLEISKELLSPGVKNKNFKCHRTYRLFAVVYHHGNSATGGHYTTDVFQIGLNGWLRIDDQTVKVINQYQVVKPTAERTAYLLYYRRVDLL
Chain of UCHL1 (P09936 whole entry, looked up): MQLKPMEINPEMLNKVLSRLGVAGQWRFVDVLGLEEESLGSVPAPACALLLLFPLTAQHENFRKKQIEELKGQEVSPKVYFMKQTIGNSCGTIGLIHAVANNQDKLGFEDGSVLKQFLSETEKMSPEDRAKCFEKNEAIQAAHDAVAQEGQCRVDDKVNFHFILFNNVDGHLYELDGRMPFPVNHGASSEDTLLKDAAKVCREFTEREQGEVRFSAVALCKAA

In the case of `CC(O)CC1CCN(C(=O)CCl)CC1` (stereo not given), the “log2 ratio of Biotin-Ahx-Ub-VS probe labelling” value in the assay with OTUD6B is -0.0339; in the assay with OTUD7B, -0.302; in the assay with PRPF8 it was 0.0532; with PSMD7, -0.0764; with UCHL1, -1.53 (active); with UCHL3, 0.294. Further, the “log2 ratio of Biotin-Ahx-Ub-VS probe labelling” value in the assay with UCHL5 was -0.019; with USP10, -0.0376; with USP15 it was -0.0583; with USP16, -0.771.
